Screening data: PubChem BioAssay, National Center for Advancing Translational Sciences (NCATS)
UbGFP stabilizer: ubiquitin-GFP accumulation via proteasome inhibition; Ubiquitin-GFP reporter cells, proteasome inhibition, GFP fluorescence; response scale: untreated = 0%, 10 µM MG-132 = 100%; Potency, µM (doses to about 45.9 µM), inactives show at the top dose activation (GFP accumulation), usual class: activators; 67,000 tested, under 10 active; active means well fitted activation curve with a large enough effect, not every such curve was filed as active; inconclusive means small, poorly fitted or top-dose-only effect, or another doubt; inactive means no such curve, though single readings can be large or run the other way; further: potency means the concentration at half of the fitted maximal effect
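GFP accumulation read-out: laser plate cytometry counting ubiquitin(G76V)-GFP-expressing U2OS cells after 4 hr compound exposure at 37 °C. Titrations spanned 46 uM to 2.9 nM; 0% = basal, 100% = 10 uM MG-132; concentration-response curves fitted.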
GFP derepression: epigenetic modulators derepressing GFP locus in mouse cells. mouse C127i GFP locus derepression, cytometry, 30 h. Potency, µM (titrated, usually from 46.1 µM), for inactives: top-dose GFP derepression (activation). 0.09% of 68,000 active; further: % of control where 0% means no effect
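Locus derepression in mouse mammary C127i cells whose integrated CMV-GFP reporter is normally silent; GFP expression after 30 h compound treatment was quantified by counting fluorescent cells.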
PK Bst: modulators of Bacillus stearothermophilus pyruvate kinase; purified pyruvate kinase, luminescence ATP production; ribose 5-phosphate activator present at AC10; Potency, µM; 1.2% of 51,000 active; AID 361; in the data active means potency below about 11 µM; inconclusive means mostly about 12 µM to 25 µM;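 the screen sought inhibitors and activators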;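 further: potency means the concentration at half of the fitted maximal effect; scaled between full activation by ribose 5 phosphate and full inhibition by luteolin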
HBB splicing: modulators of hemoglobin beta chain splicing | 0.06% of 65,000 active | HBB splicing reporter cell assay, activation; EGFP reporter with mutant IVS2-654 intron; response scale: normalised to 500 nM splice-correcting PNA | Potency, µM (top dose mostly 46.1 µM), without a hit: at the top dose activation, most hits filed as activators | AID 925; further: potency means the concentration at half of the fitted maximal effect; 0% is about no effect
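HeLa cells stably expressing EGFP interrupted by mutant beta-globin intron 2 (IVS2-654), 500/well in 2% FCS. Treated with compound for 2 days at 37C. Splicing correction scored as total well GFP intensity (488 nm excitation, 500-520 nm emission); 500 nM antisense PNA served as control.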
Luciferase inh: firefly luciferase inhibition. P08659. purified firefly luciferase, luminescence, 8 min. Potency, µM (series often up to 57.1 µM), for inactives: top-dose activity change, negative = inhibition, hits mostly inhibitors. 2.2% of 72,000 active. AID 411; further: potency means the concentration at half of the fitted maximal effect; on the % scale 0 is the no-effect control and ±100 the full control effect; nearly all actives have a fitted effect of over 40% in size
Target sequence (P08659 whole entry, looked up): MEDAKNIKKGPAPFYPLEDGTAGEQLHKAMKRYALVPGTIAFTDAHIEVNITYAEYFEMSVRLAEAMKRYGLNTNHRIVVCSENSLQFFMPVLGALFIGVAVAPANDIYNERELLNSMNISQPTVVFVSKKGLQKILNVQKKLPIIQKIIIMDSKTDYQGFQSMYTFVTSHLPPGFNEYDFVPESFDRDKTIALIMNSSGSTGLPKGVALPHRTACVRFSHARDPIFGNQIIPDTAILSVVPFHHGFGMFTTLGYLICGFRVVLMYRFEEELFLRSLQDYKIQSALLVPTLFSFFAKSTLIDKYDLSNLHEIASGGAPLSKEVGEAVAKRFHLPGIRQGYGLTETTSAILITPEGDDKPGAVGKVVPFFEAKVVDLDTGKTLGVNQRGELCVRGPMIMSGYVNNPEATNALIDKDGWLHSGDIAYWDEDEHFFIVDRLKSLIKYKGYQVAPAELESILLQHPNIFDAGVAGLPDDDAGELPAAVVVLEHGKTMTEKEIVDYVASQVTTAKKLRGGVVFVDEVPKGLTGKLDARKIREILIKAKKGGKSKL
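qHTS concentration-response profiling: light output of P. pyralis luciferase with luciferin and 10 uM ATP, imidazole buffer pH 7.2. Read by luminescence after 8-min room-temperature incubation.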
Active calls of the source: *; i = inactive; ? = inconclusive; · = not tested or not shown; [ ] = dose if it differs, or a comment. Most compounds without a hit are left out; they make up all but 2.6% or so of the library. Unless noted, the call rests on the fitted dose curve; in most records, active means well fitted curve in the direction sought with a large enough effect; inconclusive means small, poorly fitted or top-dose-only effect, or another doubt; inactive means no such curve, though single readings can be large; an effect the other way counts as inactive or inconclusive.

SMILES | UbGFP stabilizer | GFP derepression | PK Bst | HBB splicing | Luciferase inh
CCN(CC)c1ccc2cc(-c3nc4ccccc4n3C)c(=O)oc2c1 | ? | 10µM* | · | ? | -26.9%
CC1C(O)=C(c2nc3ccccc3[nH]2)C(=N)N1c1ccccc1 (centres undefined) | -6.8% | 2.6% | · | 4.7% | 25.1µM*
O=C(c1cc(-c2ccccc2)nc2ccccc12)N1CCN(c2ccccn2)CC1 | -5.1% | -1.6% | · | -0.1% | 20µM*
C[C@@H]1C(=O)NC2=Nc3cccc(Cl)c3CN21 | -5.2% | -0.1% | · | -0.2% | -5.4%
CC(=O)c1cccc(NC(=O)NCCS(C)=O)c1 (centres undefined) | 5.2% | 0.0% | >57 | · | -0.3%
O=C(Nc1ccc(C(=O)N2CCOCC2)cc1)Nc1cccc(Cl)c1 | -1.9% | 0.0% | · | -0.4%[57.5 µM] | 15.8µM*
O=C(Cc1cc(=O)[nH]c(=O)[nH]1)NCCN1CCOCC1 | 7.9% | · | · | -0.4% | 7.94µM*
COc1ccc(OC)c2[nH]c(=O)c(CCNC(C)=O)cc12 | 3.7% | · | · | -0.4% | -0.3%
O=C(Cc1cc(=O)[nH]c(=O)[nH]1)NCC1CCCO1 (centres undefined) | 10.9% | · | · | 0.0% | 3.3%
CSc1cccc(NC(=O)COc2ccccc2)c1 | -5.6% | -3.2% | >57 | -0.2% | -12.4%
CC(=O)c1cccc(NC(=O)Nc2ccc3c(c2)N(C)C(=O)CS3)c1 | 7.1% | 0.0% | i | -1.2% | 15.8µM*
N[C@@H](Cc1cc(CP(=O)(O)O)cc(-c2ccccc2Cl)c1)C(=O)O | -5.1% | -1.4% | · | · | 1.5%
N=C1C(c2nc3ccccc3[nH]2)=C(O)CN1c1ccccc1 | 5.6% | 2.0% | · | -0.6% | -8.6%
Cc1cc(=O)[nH]c(SCCOc2ccc(OC(C)C)cc2)n1 | 0.2% | -3.2% | · | 0.3% | 15.8µM*
COc1ccc(NC(=O)Nc2ccc(C(=O)N3CCOCC3)cc2)cc1 | 3.0% | 2.1% | >57 | -0.8% | -0.9%
O=C(Nc1nc2ccc(Cl)cc2s1)c1ccc(Br)o1 | -8.8%[9.17 µM] | -4.7% | · | 1.5%[0.0738 µM] | 12.6µM*
CCN(CC)c1ccc2cc(-c3nc4ccccc4[nH]3)c(=O)oc2c1 | 0.501µM* | 0.158µM* | · | 0.794µM* | 0.0398µM*
O=C(c1ccco1)N1CCC2(CCCN(Cc3ccncc3)C2)CC1 | -4.4% | 2.2%[9.22 µM] | · | 1.6% | 1.9%[11.4 µM]
O=C(c1cc(-c2ccncc2)nc2ccccc12)N1CCN(c2ccccn2)CC1 | 0.7% | -2.0% | >57 | 5.2%[1.84 µM] | -13.5%
CC(C)CN1CC2(CCN(C(=O)c3ccco3)CC2)C1 | -2.2% | -2.3%[9.22 µM] | · | 0.6% | -1.5%[11.4 µM]
CC(=O)Nc1cccc(C)c1 | · | · | · | -0.5% | ·
CN1[C@H]2CC(OC(=O)[C@H](CO)c3ccccc3)C[C@H]1[C@H]1O[C@H]12 (some centres undefined) | · | · | · | 0.4% | ·
C[C@@]12CCC(=O)C=C1CC[C@H]1[C@H]3CC[C@](O)(C(=O)CO)[C@]3(C)CC(=O)[C@@H]12 | 3.3%[20.5 µM] | 6.8%[20.6 µM] | · | -0.9%[20.6 µM] | 5.7%[25.5 µM]
CC(=O)Nc1cccc(NC(=O)Nc2ccc(C(C)=O)cc2)c1 | 1.8% | 1.7% | i | -0.3% | 12.6µM*
CSc1cccc(NC(=O)Nc2ccccc2)c1 | -13.3%[9.17 µM] | 0.4% | · | -1.1%[0.0738 µM] | 10µM*
SMILES | UbGFP stabilizer | GFP derepression | PK Bst | HBB splicing | Luciferase inh
CN1C(=O)CSc2ccc(NC(=O)N3CCOCC3)cc21 | · | -0.5% | >57 | 4.4%[0.369 µM] | -1.7%
CCN(CC)c1ccc(NC(=O)Nc2cccc(C(C)=O)c2)cc1 | 2.2% | 0.8% | 9* | 1.8% | 7.94µM*
O=C(NCc1nc2ccccc2[nH]1)c1cc2ccccc2oc1=O | 15.3% | 1.2% | >57 | -3.1% | -0.4%
Cc1cc(=O)[nH]c(SCCOc2ccc3c(c2)CCC3)n1 | 5.7% | -1.3% | >57 | 0.3% | -0.5%
CC/C(C)=N/O | · | · | · | -0.3% | ·
Cc1ccc2nc(C(O)C(O)c3nc4ccc(C)cc4[nH]3)[nH]c2c1 (centres undefined) | -4.5% | -1.0% | · | · | -27.6%
O=C(Nc1nc2c(Cl)cccc2s1)c1ccc(Br)o1 | -3.6% | -2.0% | >57 | 3.6%[1.84 µM] | -10.9%
CC(=O)c1cccc(NC(=O)Nc2ccc(C(=O)N3CCCC3)cc2)c1 | -2.9% | -2.6% | · | -1.5% | 2.51µM*
CCN(CC)c1ccc(NS(=O)(=O)c2ccc3c(c2)oc(=O)n3C)c(C)c1 | 10.3% | -5.0% | · | -1.2% | 1.9%
COc1ccc(C(=O)Nc2cccc(C(=O)N3CCCC3)c2)cc1 | -1.9% | 6.5% | >57 | 7.1% | -15.1%
